High-throughput results deposited in PubChem BioAssay by National Center for Advancing Translational Sciences (NCATS).
IMPase inh – qHTS Assay for Identifying the Cell-Membrane Permeable IMPase Inhibitors | Inositol monophosphatase 1 (Rattus norvegicus), P97697 | CHO-M1 cells, IP1 accumulation, HTRF TR-FRET ratio | inhibition (IP1 accumulation), % at 46.1 µM | 120,000 tested, under 10 active | AID 901, 2007; active means well fitted curve in the direction sought with a large enough effect in the signal ratio, not every such curve was filed as active; inconclusive means small, poorly fitted or top-dose-only effect, or a change in a side signal; inactive means no such curve, though single readings can be large or run the other way; the % refers to the signal ratio;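 further: cells stimulated with carbachol in lithium chloride buffer; higher means more IMPase inhibition seen as more IP1 and lower FRET ratio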
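In this qHTS, compounds (final up to 46 uM) act on CHO-M1 cells that are then activated through the M1 receptor with carbachol, in pH 7.4 buffer containing 50 mM LiCl, for 30 min. IP1 accumulation is quantified by the IP-One immunoassay.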
NPSR antagonist – qHTS Assay for Antagonists of the Neuropeptide S Receptor: cAMP Signal Transduction | Q6W5P4 | CHO-NPSR cells, cAMP TR-FRET, antagonist mode | Potency, µM (series often up to 38.3 µM), hits mostly inhibitors | 220,000 compounds, 1% hits; active means well fitted curve in the direction sought with a large enough effect; inconclusive means small, poorly fitted or top-dose-only effect, or another doubt; inactive means no such curve, though single readings can be large; an effect the other way counts as inactive or inconclusive; further: nearly all actives have a fitted effect of over 50% in size
Target sequence (Q6W5P4 whole entry, looked up): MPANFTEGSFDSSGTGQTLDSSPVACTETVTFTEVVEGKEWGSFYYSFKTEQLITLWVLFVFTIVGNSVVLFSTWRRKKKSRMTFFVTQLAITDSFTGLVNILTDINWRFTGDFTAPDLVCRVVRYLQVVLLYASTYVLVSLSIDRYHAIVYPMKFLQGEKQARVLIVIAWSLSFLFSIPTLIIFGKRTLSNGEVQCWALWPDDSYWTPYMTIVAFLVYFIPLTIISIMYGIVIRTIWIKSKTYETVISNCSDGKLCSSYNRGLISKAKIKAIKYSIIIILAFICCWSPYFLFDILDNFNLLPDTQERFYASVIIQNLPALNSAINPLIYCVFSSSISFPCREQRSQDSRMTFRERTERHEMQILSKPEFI
IMPase Li cell – qHTS Assay for Identifying the Cell-Membrane Permeable IMPase Inhibitors: Potentiation with Lithium | CHO-M1 cells, IP1 TR-FRET (IP-One), carbachol + lithium | Potency, µM (top dose mostly 59.4 µM), most hits filed as inhibitors | 210,000 compounds, 0.35% hits; active means well fitted curve in the direction sought with a large enough effect; inconclusive means small, poorly fitted or top-dose-only effect, or another doubt; inactive means no such curve, though single readings can be large; an effect the other way counts as inactive or inconclusive;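 further: IP1 builds up when IMPase is blocked and the TR-FRET signal falls; nearly all actives have a fitted effect of over 50% in size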
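CHO cells stably expressing M1 receptor (2000/well) were cultured 16–30 h, then exposed to compounds with a small lithium addition for 30 min at 37C. IP1 was measured by TR-FRET competition; AC50 from Hill fits.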
ALDH1A1 inh – qHTS Assay for Inhibitors of Aldehyde Dehydrogenase 1 (ALDH1A1); Aldehyde dehydrogenase 1A1 (Homo sapiens), P00352; 220,000 compounds, 7.3% hits; Potency, µM (doses to about 75.3 µM), hits mostly inhibitors; Purified ALDH1A1, NADH fluorescence, propionaldehyde substrate
HPGD block – qHTS Assay for Inhibitors of HPGD (15-Hydroxyprostaglandin Dehydrogenase) | purified HPGD, NADH fluorescence kinetic, PGE2 substrate | Potency, µM, actives largely listed as inhibitors | 150,000 compounds, 4.3% hits | AID 894, 2007
Target sequence (P15428 whole entry, looked up): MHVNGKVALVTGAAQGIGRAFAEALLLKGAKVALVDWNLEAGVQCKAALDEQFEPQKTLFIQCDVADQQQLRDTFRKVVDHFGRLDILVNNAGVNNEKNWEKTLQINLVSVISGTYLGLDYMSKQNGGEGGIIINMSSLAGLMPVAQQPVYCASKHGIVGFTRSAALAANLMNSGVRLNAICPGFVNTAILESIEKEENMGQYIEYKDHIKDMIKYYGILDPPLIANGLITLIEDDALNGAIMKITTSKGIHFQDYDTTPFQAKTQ
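NADH formation kinetics: reaction with 30 uM PGE2 and 1 mM NAD+ (final), 20 nM enzyme, Tris-HCl pH 8 with Tween 20, after 15 min compound preincubation at room temperature. Fluorescence change, last versus first of five reads.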
PNC inhibitor – High Content Assay for Compounds that inhibit the Assembly of the Perinucleolar Compartment | AID 2417, 2010 | PC3M PTB-GFP, PNC prevalence imaging, 16 h; stronger effect = lower value | 140,000 compounds, 3.1% hits | activity change (PNC), negative = inhibition, % at 10 µM;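 active means readout at or below -70, meaning at least 70% loss of cells showing the perinucleolar compartment, a nuclear body marking cancer cells; inconclusive means readout between -30 and a set limit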
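PC3M cells stably expressing PTB-GFP, 750–1000 cells/well, treated 16 h at 37 °C with compound (23 nl of library stock), in duplicate. After paraformaldehyde fixation and Hoechst stain, imaged at 20x; PNC prevalence scored by image analysis.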
Hits are given with their value; [ ] = another dose, or the depositor's remark. In the library only some 11% were active in any assay of this set; here they are far more common. Unless noted, the call rests on the fitted dose curve; in most records, active means well fitted inhibition curve with a large enough effect (not every such curve was filed as active); inconclusive means small, poorly fitted or top-dose-only effect, or another doubt; inactive means no such curve, though single readings can be large or run the other way.

Screening S=c1[nH]c2ccccc2n2cccc12 returned NPSR antagonist inactive and ALDH1A1 inh inconclusive.
COc1ccc(-c2noc(CCC(=O)NCCN(C)Cc3ccccc3)n2)cc1 was read as IMPase inh inactive, NPSR antagonist inactive, IMPase Li cell inactive, ALDH1A1 inh inactive, HPGD block 16µM and PNC inhibitor inactive.
Screening CC(C)n1cc(/C=C2/SC(=O)N(CC(=O)N3CCCC3)C2=O)c2ccccc21 returned IMPase inh inactive, NPSR antagonist inactive, IMPase Li cell inactive, ALDH1A1 inh inactive, HPGD block inactive and PNC inhibitor inconclusive.
COC(OC)c1ccc(C#N)c(SCc2ccccc2)n1 was read as NPSR antagonist inactive and ALDH1A1 inh inactive.
COc1ccccc1C1=NOC(COC(=O)c2ccc(Br)cc2)C1 (stereo not drawn) was read as NPSR antagonist inactive, IMPase Li cell inactive, ALDH1A1 inh inactive, HPGD block inactive and PNC inhibitor inactive.
Screening Cc1cc(C2=NNC(=NC3CC3)SC2)c(C)n1-c1ccccc1F returned NPSR antagonist inactive, IMPase Li cell inactive, ALDH1A1 inh 8.9µM, HPGD block inconclusive and PNC inhibitor inactive.
Screening c1ccc(-n2c(SCc3nc(-c4cccs4)no3)nnc2-c2ccco2)cc1 returned IMPase inh inactive, NPSR antagonist inconclusive, IMPase Li cell inactive, ALDH1A1 inh 7.1µM, HPGD block 32µM and PNC inhibitor inconclusive.
For Cc1ccc(C(=O)CSc2nnc(-c3ccco3)n2Cc2ccccc2)cc1 the results were IMPase inh inactive, NPSR antagonist inactive, IMPase Li cell inactive, ALDH1A1 inh inactive, HPGD block inactive and PNC inhibitor inactive.
For Cc1cccc(NC(=S)N2CCCCCC2)c1 the results were NPSR antagonist inactive, IMPase Li cell inactive, ALDH1A1 inh inconclusive, HPGD block inactive and PNC inhibitor -106.
Screening CCOC(=O)c1ccc(N(CC(=O)NC2CCCC2)C(=O)CNC(=O)c2ccco2)cc1 returned IMPase inh inactive, NPSR antagonist inactive, IMPase Li cell inactive, ALDH1A1 inh inactive, HPGD block inactive and PNC inhibitor -85.
CCn1cnc2sc(C(=O)Oc3cccc(C)c3)c(C)c2c1=O was read as NPSR antagonist inactive, IMPase Li cell inactive and ALDH1A1 inh inconclusive.
`Cc1cc(C)n2nc(SCC3COc4ccccc4O3)nc2n1` (stereo not drawn) gave IMPase inh inactive, NPSR antagonist inactive, IMPase Li cell inactive, ALDH1A1 inh inactive, HPGD block 7.1µM and PNC inhibitor inactive.
Screening COc1ccc(OCC(=O)NNC(=O)c2cccnc2)cc1 returned IMPase inh inactive, NPSR antagonist inactive, IMPase Li cell inactive, ALDH1A1 inh inactive, HPGD block inactive and PNC inhibitor inactive.
For CCC(Oc1ccccc1)C(=O)Nc1nc2c(s1)C(=O)CC(C)(C)C2 (stereo not drawn) the results were IMPase inh inactive, NPSR antagonist inactive, IMPase Li cell inactive, ALDH1A1 inh 13µM, HPGD block inactive and PNC inhibitor inactive.
Screening CCc1ccc(N(C(=O)c2csnn2)C(C(=O)NCc2ccccc2)c2ccco2)cc1 (stereo not drawn) returned IMPase inh inactive, NPSR antagonist inconclusive, IMPase Li cell inactive, ALDH1A1 inh 7.9µM, HPGD block inactive and PNC inhibitor inactive.
For CCc1nc2sc3c(c2c(=O)n1NC(=O)CCl)CCCC3 the results were IMPase inh inactive, NPSR antagonist inactive, IMPase Li cell inactive, ALDH1A1 inh 12.6µM, HPGD block inactive and PNC inhibitor inconclusive.
For O=C(CSc1nc2c(c(C(F)(F)F)n1)CCc1ccccc1-2)NCc1ccc(F)cc1 the results were IMPase inh inactive, NPSR antagonist inactive, IMPase Li cell inactive, ALDH1A1 inh inactive, HPGD block inactive and PNC inhibitor -119.
CC(C)CCN(C(=S)NC(=O)C1CCCCC1)c1c(N)n(Cc2ccccc2)c(=O)[nH]c1=O was read as NPSR antagonist inactive, IMPase Li cell inactive and ALDH1A1 inh 25µM.
Screening O=C(c1cc2ncc(Br)cn2n1)N1CCN(C(=O)c2ccco2)CC1 returned IMPase inh inactive, NPSR antagonist inactive, IMPase Li cell inactive, ALDH1A1 inh 25µM, HPGD block inactive and PNC inhibitor inactive.
For Cc1ccc(O)c(C(CC(=O)NCC2(c3ccccc3)CCCC2)c2ccccc2)c1 (stereo not drawn) the results were IMPase inh inactive.
For CCn1nc(C)c(NC(=O)/C=C/c2cnn(C)c2C)c1C the results were IMPase inh inactive, NPSR antagonist inactive, IMPase Li cell inactive, ALDH1A1 inh inactive, HPGD block inactive and PNC inhibitor inactive.
N#CC1=C(c2ccccc2)/C(=C/c2ccccc2)OC1=O was read as IMPase inh inactive, NPSR antagonist 2.51µM, IMPase Li cell inactive, ALDH1A1 inh inconclusive, HPGD block inconclusive and PNC inhibitor inactive.
`Cc1cc(NS(=O)(=O)c2ccc(NC(=O)Nc3ccc4c(c3)OCO4)cc2)no1` gave IMPase inh inactive, NPSR antagonist inactive, IMPase Li cell inactive, ALDH1A1 inh inactive, HPGD block inactive and PNC inhibitor inactive.
For CCn1c(SCC(=O)Nc2ccccc2OC)nc2ccccc2c1=O the results were IMPase inh inactive, NPSR antagonist inactive, IMPase Li cell inactive, ALDH1A1 inh inactive, HPGD block inactive and PNC inhibitor inconclusive.
`CCCC(=O)NC(=S)Nc1ccc(N2CCOCC2)c(Cl)c1` gave NPSR antagonist inactive, IMPase Li cell inactive, ALDH1A1 inh inactive, HPGD block inactive and PNC inhibitor inactive.
COc1ccc(NC(=O)CN2CCC3(O)CCCCC3C2c2ccccc2OC)cc1 (stereo not drawn) was read as IMPase inh inconclusive, NPSR antagonist inconclusive, IMPase Li cell inactive, ALDH1A1 inh inactive, HPGD block inactive and PNC inhibitor inactive.
CC(C)CNC(=O)c1cccc(NC(=O)C(C)Oc2ccccc2)c1 (stereo not drawn) was read as NPSR antagonist inactive, IMPase Li cell inactive and ALDH1A1 inh inactive.
N#C/C(=N\Nc1ccc(F)cc1)C(=N)N1CCCCCC1 was read as NPSR antagonist inactive, IMPase Li cell inactive and ALDH1A1 inh inconclusive.
Screening CCCCCCCC(=O)NNC(=O)c1ccc([N+](=O)[O-])cc1 returned IMPase inh inactive, NPSR antagonist inactive, IMPase Li cell inactive, ALDH1A1 inh inconclusive, HPGD block inactive and PNC inhibitor inactive.
For O=C(c1cccs1)N1CCc2c([nH]c3ccccc23)C1c1ccc(Cl)cc1 (stereo not drawn) the results were IMPase inh inactive, NPSR antagonist 10µM, IMPase Li cell inactive, ALDH1A1 inh inactive, HPGD block inactive and PNC inhibitor inactive.
